# TDP1 cell noCPT: qHTS for Inhibitors of human tyrosyl-DNA phosphodiesterase 1 (TDP1): qHTS in cells in absence of CPT. DT40 Tdp1-/- hTDP1 cells, no CPT, ATP luminescence, 48 h. Potency, µM (top dose mostly 46.2 µM), for inactives: top-dose activity change, negative = growth inhibition, actives largely listed as inhibitors. 420,000 tested, 15% active. AID 686978, 2013; further: potency means the concentration at half of the fitted maximal effect; nearly all actives have a fitted effect of over 55% in size
#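 Readout: luminescence from CellTiter-Glo after 30 min in the dark at RT. Cells: DT40 Tdp1-/- with stable hTDP1, 400/well. Exposure: compounds alone, ≥48 hr, 37 °C.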
# ELG1 repair inh: inhibitors of ELG1-dependent DNA repair in HEK293T cells; Potency, µM (highest dose often 46.1 µM), for the others: at the highest dose activity change, negative = inhibition, actives largely listed as inhibitors; HEK293T ELG1-luciferase reporter, luminescence, 16 h; DNA damage induced by 5-fluorouridine; 330,000 tested, 2.3% active; further: potency means the concentration at half of the fitted maximal effect; nearly all actives have a fitted effect of over 55% in size
#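 Overnight (16 hr) co-exposure of 2,000 cells/well to 5-fluorouridine and compound at 37 °C preceded detection. Luciferase was quantified via ONE-Glo luminescence; loss of signal denotes inhibition.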
# TDP1 cell CPT: DT40-hTDP1 cell growth loss with CPT; chicken DT40 Tdp1-/-;hTDP1 cells + 20 nM CPT, ATP luminescence, 48 h; Potency, µM (series often up to 46.2 µM), for inactives: at the highest dose activity change, negative = growth inhibition, usual class: inhibitors; 420,000 tested, 12% active; AID 686979; further: potency means the concentration at half of the fitted maximal effect; nearly all actives have a fitted effect of over 55% in size
#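 Cell growth measured by CellTiter-Glo luminescence after a minimum 48 h, 37 C compound exposure with 20 nM CPT in Tdp1-knockout DT40 cells stably expressing hTDP1, seeded 400/well; qHTS titration format.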
# RORgamma inh: inhibitors of mouse ROR gamma transcriptional activity; Drosophila S2 Gal4-RORgamma UAS-luciferase reporter, 20 h; Potency, µM (highest dose often 53.6 µM), without a hit: at the highest dose activity change, negative = inhibition, most hits filed as inhibitors; P51450; 310,000 tested, 5.4% active; AID 2551; further: potency means the concentration at half of the fitted maximal effect; nearly all actives have a fitted effect of over 60% in size
# Target sequence (P51450 whole entry, looked up, the tested form may be a part): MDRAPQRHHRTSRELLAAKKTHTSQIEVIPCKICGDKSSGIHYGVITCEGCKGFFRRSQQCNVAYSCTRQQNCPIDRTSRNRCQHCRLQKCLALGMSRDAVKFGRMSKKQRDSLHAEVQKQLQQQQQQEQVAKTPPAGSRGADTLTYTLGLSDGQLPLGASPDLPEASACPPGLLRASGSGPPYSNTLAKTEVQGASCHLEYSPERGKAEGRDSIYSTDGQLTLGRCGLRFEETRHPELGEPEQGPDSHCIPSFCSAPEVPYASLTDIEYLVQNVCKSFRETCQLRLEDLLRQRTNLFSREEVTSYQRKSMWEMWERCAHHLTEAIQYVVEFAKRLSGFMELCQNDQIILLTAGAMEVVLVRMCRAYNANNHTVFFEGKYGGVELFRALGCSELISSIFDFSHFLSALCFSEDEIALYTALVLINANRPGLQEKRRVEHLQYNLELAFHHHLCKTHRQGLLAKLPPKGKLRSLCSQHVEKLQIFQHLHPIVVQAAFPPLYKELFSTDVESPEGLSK
#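 In this cell-based reporter format, copper sulfate (700 uM final) drives Gal4–ROR gamma fusion expression from a metallothionein promoter in Drosophila Schneider cells; compounds preincubated 1 hr, reporter read after 20 hr at ambient temperature.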
# Gal4-VP16 FLuc: counter-screen for ROR gamma inhibitors: Gal4-VP16 reporter; Drosophila S2 Gal4-VP16 UAS-luciferase, luminescence, 20 h; Potency, µM (top dose mostly 53.6 µM), for the others: at the top dose activity, negative = inhibition, usual class: inhibitors; 310,000 tested, 3.5% active;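 further: Gal4-VP16 expression switched on by copper sulfate through the metallothionein promoter; potency means the concentration at half of the fitted maximal effect; nearly all actives have a fitted effect of over 50% in size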
# IL-1B inflam inh: inflammasome signaling inhibition, IL-1 beta readout. AID 743279. 360,000 tested, 4.7% active. THP-1 LPS/ATP IL-1B secretion, AlphaLISA, 16 h; hits give low values. activity change, % at 57.5 µM; in the data active means activity change below about -50%; inconclusive means mostly about -30% to -49%
#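 THP-1 cells pretreated 1 hr with compounds (up to 57.5 uM final), then stimulated with LPS (250 ng/mL final) plus ATP (1.25 mM final); secreted IL-1B measured by AlphaLISA after 16 hr, decreased signal indicating inhibition.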
# * marks the source's active call; other numbers are inactive results; ? = inconclusive; . = no result given; ! = not active in a repeat. Hits are enriched below; roughly 21% of the tested compounds scored in any of these assays. Unless noted, the call rests on the fitted dose curve; in most records, active means well fitted curve in the direction sought with a large enough effect; inconclusive means small, poorly fitted or top-dose-only effect, or another doubt; inactive means no such curve, though single readings can be large; an effect the other way counts as inactive or inconclusive. On the % scale 0 is the no-effect control and ±100 the full control effect.
SMILES,TDP1 cell noCPT,ELG1 repair inh,TDP1 cell CPT,RORgamma inh,Gal4-VP16 FLuc,IL-1B inflam inh
Cc1cc(O)c(CN2CC=C(c3ccccc3)CC2)cc1C(C)C,?,?,?,3%,9%,5
COc1ccc(-c2ccc3c(c2)CNCc2cnnn2-3)cc1,-24%,.,-20%,.,.,-5
CCc1ccc(NC(=O)c2ccc3oc(=O)n(Cc4ccccc4)c3c2)cc1,18µM*,.,?,.,.,.
CC(C)(C)NC[C@H](O)c1ccc(O)cc1Cl,-2%,.,6%,.,.,.
Cc1ccc(C)c(NP(=O)(Oc2ccccc2)Oc2ccccc2)c1,16µM*,8.2µM*,?,-14%,-1%,?
CN(C(=O)COC(=O)c1cn(C)c2ccccc12)C1CCCCC1,-4%,10%,-24%,.,.,-50*
C[C@@H]1O[C@@H](O[C@H]2CC[C@@H](O[C@H]3[C@H](O)C[C@H](c4ccc5c(c4O)C(=O)C4=C(C5=O)[C@@]5(O)C(=O)C[C@](C)(O[C@H]6CC[C@H](O[C@H]7C=CC(=O)[C@H](C)O7)[C@H](C)O6)C[C@@]5(O)C=C4)O[C@@H]3C)O[C@H]2C)C=CC1=O,.,.,.,0.5µM*,-10%,.
C/C(O)=C1\C(=O)[C@@H]2[C@H]3c4c[nH]c5cccc(c45)C[C@H]3C(C)(C)N2C1=O,8.3µM*,.,10µM*,.,.,.
CN(C[C@H](Cc1ccccc1)N(C[C@H](Cc1ccccc1)N(CC1(c2ccccc2)CC1)N=O)N=O)N=O,18µM*,-1%,?,-13%,-15%,0
CN1CC[C@@]2(C)c3cc(O)ccc3N(C)C12 (stereo partly specified),?,.,4µM*,.,.,.
CCC1C=CC=CC[C@H](C)[C@@H](O)[C@](C)(O)C(=O)[C@@H](C)[C@H](O)[C@@H](C)C(=O)[C@H](C)[C@@H](O)[C@H](C)C=CC(=O)OC2[C@@H](C)C(CC1)OC1(CC[C@@H](C)C(C[C@H](C)O)O1)[C@@H]2C (stereo partly specified),.,12µM*,.,.,.,.
C=C1C(O)C2OC3(CCC(/C=C/C(C)C4CC(C)=CC5(OC(CC(C)(O)C(=O)O)CCC5O)O4)O3)CCC2OC1C(O)CC(C)C1OC2(CCCCO2)CCC1C (stereo unspecified),.,.,.,0.004µM*,0.011µM*,.
O=C1NC(=S)N(Cc2ccco2)C(=O)/C1=C\c1cccs1,.,8%,.,-2%,2%,.
C=CCn1c(O)c(C(C)=Nc2ccc(N(CC)CC)cc2)c(=O)[nH]c1=O,9.2µM*,?,21µM*,-3%,-3%,39
COc1cccc2c1N=C1CCCC3CN(C(C)=O)CCC123 (stereo unspecified),-10%,.,-7%,.,.,-1
N#CC(C#N)=NNc1ccc(-n2ccc(C(F)(F)F)n2)cc1,1.6µM*,?,2.3µM*,5µM*,3.5µM*,-83*
COc1ccc(-c2nn(CCC#N)cc2C(=O)Nc2ccccc2Br)cc1,?,-1%,-1%,8%,-9%,18
COc1ccc(NC(=O)O/N=C/c2ccccc2)cc1,-19%,?,-14%,3%,20%,-12
OC(Cc1ccccc1)(c1ccccc1)C1CN2CCC1CC2 (stereo unspecified),16µM*,0%,15µM*,-14%,-6%,-14
CC1CC2CC(=O)C3CCCN4CCCC2[C@]34C1 (stereo partly specified),-2%,.,6%,-6%,3%,.
Cc1ccc(S(=O)(=O)N(C)C[C@H]2Oc3cc(Br)ccc3S(=O)(=O)N([C@H](C)CO)C[C@@H]2C)cc1,9%,.,12%,.,.,0
COc1cc(CNCCc2ccc3c(c2)OCO3)ccc1O,0%,4%,3%,-4%,7%,4
CCCCCCC(Cl)(Cn1ccnc1)c1ccccc1 (stereo unspecified),15µM*,.,?,.,.,-18
Cc1ccc(NC(=O)COc2ccc(-c3nn(C)c(=O)c4ccccc34)cc2)c(C)c1,13µM*,.,16µM*,.,.,.
c1ccc2c(c1)sc1ccccc12,-26%,.,?,14%,-13%,.
SMILES,TDP1 cell noCPT,ELG1 repair inh,TDP1 cell CPT,RORgamma inh,Gal4-VP16 FLuc,IL-1B inflam inh
COc1cccc(CNCCc2ccccc2)c1OC,-20%,-19%,4%,20%,-11%,-4
Cc1ccc(-c2nn3c(C)nnc3c3ccccc23)cc1S(=O)(=O)NCCO,21µM*!,?,?,-35%,-7%,8
CC(=O)NC(Cc1ccc(N(CCCl)CCCl)cc1)C(=O)NCC(=O)NCC(=O)O (stereo unspecified),10µM*,-3%,6.5µM*,-13%,-6%,4
CCOC(=O)C1(c2ccccc2)CCCN(C)CC1 (stereo unspecified),-6%,.,-25%,.,.,.
COc1ccc2c(c1)C(c1ccc(N(CCCl)CCCl)cc1)=NCC2,13µM*,.,16µM*,.,.,-90*
CC(C)(C)n1nnnc1C(c1cc2ccccc2o1)N1CCC2(CC1)C(=O)NCN2c1ccccc1 (stereo unspecified),?,.,?,.,.,-25
C=C(C=O)CC1CC(O)[C@]2(C)OC3CC4OC5C[C@]6(C)O[C@]7(C)CCC8OC9C[C@]%10(C)OC%11C(C)=CC(=O)OC%11CC%10OC9C[C@@H](C)C8OC7CC6O[C@]5(C)CC5OC5C4OC3CC2O1 (stereo partly specified),0.37µM*,4.1µM*,0.41µM*,-27%,-2%,-104*
CCN(CC)C(=O)c1ccc(NC(=O)CCn2nc(-c3ccc(C)cc3)c3ccccc3c2=O)cc1,15µM*,.,18µM*,.,.,.
Cc1ccc(N2CCN(C(=O)c3cn(CC4CCCCC4)nn3)C(C)C2)cc1 (stereo unspecified),?,.,18µM*,.,.,-5
Cc1cc(O)c2c(c1)C(=O)C13C(=C2O)C(=O)[C@H]2[C@@H](O)[C@@H]1[C@H]1[C@H](O)[C@@H]3C(=O)C3=C(O)c4c(O)cc(C)cc4C(=O)C312 (stereo partly specified),1.2µM*,?,0.65µM*,.,.,27

# Screening results (PubChem)
